# From PubChem BioAssay AID624305 (National Center for Advancing Translational Sciences (NCATS), 2012)
# Results filed as inconclusive are left out. Activity calls are given as the source filed them. Calls come from the whole dose curve; as a rule, active = well fitted activation curve with a large enough effect; inconclusive = small, poorly fitted or top-dose-only effect; inactive = no such curve, though single readings can be large or run the other way.
# Test: qHTS assay for re-activators of p53 using a Luc reporter: Hit Validation; note: nearly all actives have a fitted effect of over 75% in size; for activation: 0% is about no effect
# Settings: p53-responsive luciferase reporter cells, luminescence, H1299 line expressing heat-sensitive Ala138Val p53; series mostly up to 46.1 µM; activation: at the top concentration
# How it was run: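 H1299 (p53-null) cells stably carrying p53-A138V and a BP100-luciferase reporter, 1000 cells/well, treated 24 h at 37 deg C. Compounds at several concentrations, 1:5 dilution; nocodazole control; luminescence read after 10 min with detection reagent.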
# Potency is the fitted concentration of half-maximal effect.
SMILES,activation,Potency
COc1cc(C(=O)NCCc2cn3ccc(C)cc3n2)cc(OC)c1OC,13.6% [at 9.22 µM] (inactive),–
Cc1nc(NC(=O)c2csc3ccccc23)sc1C,–,0.82 µM (active)
O=C(Nc1nc(-c2cccs2)cs1)c1ccc([N+](=O)[O-])o1,–,20.6 µM (active)
O=C(NCCCNC1CCCCC1)c1ccc(/C=N/O)nc1,19.3% (inactive),–
Clc1ccc(OCc2nc(-c3ccncc3)no2)c(Cl)c1,–,8.2 µM (active)
C=C[C@@H]1c2cc(C)ccc2N(S(=O)(=O)c2ccc(C)cc2)[C@H](c2ccccc2C(F)(F)F)C1(C#N)C#N,-29.7% (inactive),–
O=C1c2cccc3cc([N+](=O)[O-])cc(c23)C(=O)N1CCN1CCCC1,147% (inactive),–
COC(=O)C1=C(C(=O)c2ccccc2)C(c2ccc(OC)c(OC)c2)Nc2nnnn21 (stereo not drawn),7.81% (inactive),–
COc1ccc(-n2cnc3c(cnn3CCC#N)c2=N)cc1,25.5% (inactive),–
CCCSc1ccc2nc(-c3ccccc3)cn2c1,–,0.206 µM (active)
COc1cc(C(=O)NCC(=O)Nc2c(C)cccc2C)ccc1OCc1ccccc1,-7.81% (inactive),–
CCSc1nnc(SCC(=O)NC2CCCCC2)s1,-8.33% (inactive),–
NC(=O)c1cc2ccc(O)cc2oc1=Nc1ccccc1,-2.08% (inactive),–
CCCCC(=O)NC(c1ccc(Cl)cc1Cl)c1ccc2cccnc2c1O (stereo not drawn),–,20.6 µM (active)
Cc1cc2nc(-c3ccc(SCC(=O)Nc4ccc(S(=O)(=O)NC5CC5)cc4)nc3)[nH]c2cc1C,–,2.31 µM (active)
O=C(N/N=C/c1cn(-c2ccccc2)nc1-c1cc2ccccc2o1)c1ccccc1Br,–,7.31 µM (active)
CCOc1ccc(NC(=O)C(c2ccccn2)N(C(=O)CCl)c2ccc(OC)cc2)cc1 (stereo not drawn),40.6% (inactive),–
CC(=O)c1ccc(N2Cc3ccccc3C2=NC(=O)c2cccs2)cc1,41.7% (inactive),–
CSCCC(NC(=O)c1ccc(Cl)cc1Cl)C(=O)N1CC(C)OC(C)C1 (stereo not drawn),-22.9% (inactive),–

SMILES,activation,Potency
Cc1ccc(C2C(C#N)=C(N)Oc3cc4c(cc32)OCO4)cc1 (stereo not drawn),27.1% (inactive),–
Cc1ccc(-c2cc(-c3ccccc3Cl)[nH]n2)c(O)c1,–,14.6 µM (active)
Cc1ccc(NC(=O)/C=C/c2ccco2)nc1,–,2.59 µM (active)
Cn1c(Cc2cccs2)nnc1SCc1nc2ccccc2[nH]1,6.77% (inactive),–
c1ccc(-n2ncc3c(N4CCCCC4)ncnc32)cc1,–,1.16 µM (active)
Cc1ccccc1C(=O)Nc1ccc(Br)cn1,–,3.66 µM (active)
CC(C)C(=O)NC(c1cccs1)c1cc([N+](=O)[O-])c2cccnc2c1O (stereo not drawn),-2.08% (inactive),–
Clc1ccc(OCc2cc(-c3ccccc3)no2)c(Cl)c1,–,1.16 µM (active)
Cc1cc(C(=O)COC(=O)c2cccc(O)c2)c(C)n1C1CC1,–,0.13 µM (active)
O=C(COC(=O)c1cn(-c2ccccc2)nc1-c1ccc(F)cc1)Nc1ncc(Cl)cc1Cl,21.9% (inactive),–
COc1cc(C(C)=O)ccc1Oc1ncnc2c1cnn2-c1ccc(F)cc1,9.9% (inactive),–
Cc1cc(C)cc(OCC(=O)NNC(=O)c2ccccn2)c1,18.2% (inactive),–
Cc1ccc(C(=O)CN2C(=O)NC3(CCCCC3C)C2=O)s1 (stereo not drawn),-5.21% (inactive),–
CS(=O)(=O)n1nc(-c2ccc(Cl)cc2)nc1SCc1ccccc1,–,20.6 µM (active)
CC(OC(=O)c1cccc([N+](=O)[O-])c1)C(=O)N1CCc2ccccc21 (stereo not drawn),30.2% (inactive),–
COc1cc(NC(=O)CSCc2ccc(Cl)cc2)c(C(=O)O)cc1OC,-13% (inactive),–
O=C(COC(=O)C12CC3CC(CC(O)(C3)C1)C2)Nc1ccc(Br)cc1F,–,14.6 µM (active)
CC(C)OC(=O)CCCCCN1C(=O)CSC1=S,5.73% (inactive),–
O=C(Nc1ccc2c(c1)OCO2)c1cc(Cl)ccn1,–,4.61 µM (active)
